Shown are actives, neighbours in structure and some others; about 2.9% of the full set was active somewhere.
Peg3 promoter – Peg3 promoter-driven luciferase inhibitors, primary screen, cell-based, HeLa, luciferase luminescence; hit rate 1.7% among 360,000; inhibition, % at 20 µM; AID 588405, 2011; HeLa PEG-Prom luciferase reporter, overnight;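 active = inhibition of at least 50% at 20 µM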
KKLEB cytotox – cytotoxicity in KKLEB CF airway cells, primary screen, cytotoxicity control for CF NF-kB inhibitor project, cell-based, uHTS, fluorescence assay plates | KKLEB CF airway cells viability, ATPlite luminescence, overnight; active compounds read low; cells stimulated with P. aeruginosa culture filtrate | activity change (cytotoxicity), % at 5 µM | hit rate 0.36% among 360,000 | AID 602141, 2011;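 active = corrected activity change at or below -50% at 5 µM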
MITF TRPM1 inh – inhibitors of MITF-dependent TRPM1 promoter reporter, primary screen, cell-based, SK-MEL-5, single point, luciferase; SK-MEL-5 TRPM1 promoter luciferase, 24 h; inhibition, % at 12.5 µM; hit rate 0.83% among 330,000; AID 488899, 2010;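 active = mean inhibition across replicates of 60% or more, whatever share of single replicates reaches that level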
Shn3 inh set2 – reduction of Shn3 3'UTR firefly luciferase signal, primary screen, Schnurri-3 inhibitor project, cell-based, Clone20 osteoblasts, set 2; Clone20 osteoblast Shn3 3'UTR firefly luciferase, 24 h; inhibition, % at 12.5 µM; hit rate 0.52% among 360,000;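 active = mean inhibition of at least 75% with every replicate also reaching 75%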
LMP1 NFkB inh – EBV LMP1-driven NF-kappaB luciferase reporter inhibitors, primary screen, cell-based, luminescence, single point | LMP1-induced NF-kappaB luciferase reporter cells | inhibition, % at 12.5 µM | hit rate 0.69% among 350,000; in the data active = inhibition above about 41%
CF NFkB inh – inhibitors of PAF-induced NF-kB signaling, primary screen, cell-based, GFP fluorescence, uHTS | KKLEB NF-kB-GFP reporter, GFP fluorescence overnight | inhibition, % at 5 µM | hit rate 0.86% among 360,000 | AID 588850, 2011;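 active = at least 50% inhibition at 5 µM, scaled per plate between neutral and stimulator controls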;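 note: PAF is a Pseudomonas aeruginosa culture filtrate used as stimulus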
A number is an active result; – = inactive; · = not tested or not shown.

SMILES	Peg3 promoter	KKLEB cytotox	MITF TRPM1 inh	Shn3 inh set2	LMP1 NFkB inh	CF NFkB inh
O=C(CSCc1cccc(Br)c1)N=Nc1c(O)[nH]c2ccccc12	–	–	–	–	–	–
CCSc1nnc([C@H](Cc2ccccc2)NC(=O)OC(C)(C)C)o1	–	–	–	–	–	–
CCOc1ccc(C(=O)C(CCC(CN(C)C)C(=O)c2ccc(OCC)cc2)CN(C)C)cc1 (stereo not drawn)	106	-100	103	98	67	96
COC(=O)c1cc2c(n1S(=O)(=O)c1ccc(C)cc1)C(=O)C(=O)c1[nH]cc(C(=O)OCc3ccccc3)c1-2	88.8	-69.1	107.5	91.9	88.4	84.8
COc1ccc(CN(C)C(=O)c2cc(-c3ccccc3)nc3ccc(C)cc23)c(OC)c1	98	–	·	–	–	–
NC(=O)C1CCCN(C(=O)c2[nH]c(C(F)(F)F)nc2-c2ccccc2)C1 (stereo not drawn)	–	–	·	–	·	–
COc1ccc(S(=O)(=O)N2CCCCC2)cc1NC(=O)C1CC1(Cl)Cl (stereo not drawn)	–	–	·	–	–	–
CC1=NNC(=O)/C1=C\c1cn(-c2ccccc2)nc1-c1cccs1	115	–	98	–	–	112
COc1ccc(C(=O)Nc2ccc(Oc3nc(C)nc4sc(-c5ccccc5)cc34)cc2)cc1OC	–	-53.3	–	–	–	–
COc1ccc2[nH]c(-c3ccc(C)cc3)cc(=O)c2c1	–	–	–	–	43	–
c1ccc(Nc2nc(-c3ccccn3)cs2)cc1	–	–	–	–	–	–
O=C(Nc1cc(C(F)(F)F)ccc1F)C1Cc2c(-c3ccccc3Oc3ccccc3)ccnc2O1 (stereo not drawn)	–	–	·	–	·	–
COc1ccc(OC)c2sc(N3CCc4ccccc4C3)nc12	–	–	–	–	–	–
CCCC(C(=O)NC(C)(C)C)N(Cc1ccc(F)cc1)C(=O)c1snc(C(N)=O)c1N (stereo not drawn)	97	–	–	–	–	–
Fc1ccc(Sc2nc(-c3ccccc3)nnc2C(F)(F)F)cc1	84	–	–	–	–	–
CC(C)NC(=O)C1(C)CCN1C(=O)c1cccn1C (stereo not drawn)	–	–	·	–	·	–
O=C(c1cccc(OCc2ccccc2)c1)N1CCOCC1	–	–	–	–	–	–
CC[C@@H](C)[C@H](CNC)NC[C@@H](Cc1cccc2ccccc12)NCCc1cccc(C(F)(F)F)c1	102.6	–	97.8	97.3	–	–
COc1ccc(OC)c(N=Nc2c(O)c3ccccc3[nH]c2=O)c1	70	–	–	–	–	–
COc1ccc(-c2c(C)nn3c(NC4CCCC4)cc(C)nc23)cc1OC	–	–	–	–	–	–
CCCSc1ccc([C@@H]2[C@H]3C(=O)N(C)C(=O)[C@H]3[C@]3(C(=O)OC)CCCN23)cc1OC	–	–	–	–	84.6	–
O=C(Nc1cccc(Cl)c1Cl)C1CC(=O)N(c2ccc(Br)cc2)C1 (stereo not drawn)	–	–	–	87	–	–
CN(Cc1nc2ccccc2c(=O)[nH]1)C(=O)c1cccc(S(=O)(=O)N2CCc3ccccc32)c1	–	–	–	–	–	–
COCCCN1C(=O)C(CC(=O)NCc2cccs2)CC(C(=O)N(C)C)=C1C (stereo not drawn)	–	–	·	–	–	–
Cn1c(NCc2ccccc2)nc2c1c(=O)n(Cc1ccccc1)c(=O)n2C	–	–	–	–	–	–
CCCC(=O)Nc1ccc(C(=O)N/N=C/c2ccc([N+](=O)[O-])o2)cc1	–	–	–	–	–	–
O=C(NC(NC(=S)Nc1c(Cl)cccc1Cl)C(Cl)(Cl)Cl)c1cccc([N+](=O)[O-])c1 (stereo not drawn)	51.6	–	–	–	–	–
Oc1cc2c(cc1O)C(c1ccccc1)CNCC2 (stereo not drawn)	–	-58.5	–	–	–	–
O=C(COc1ccccc1)N/N=C/c1ccc([N+](=O)[O-])o1	–	–	68	–	–	–

Source: PubChem
